# Measurements: PubChem BioAssay
# The source made the active and inactive calls.
# How the values were obtained:
# [1] = optical density shifts of acrAB sulA E. coli – strain DRC41, OD650, 48 h, E. coli filamentation inducer project, primary screen (AID 1152); settings: higher = more signal, called active from +8 up or from −8 down;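 note: E. coli MC1000 strain DRC41 lacking acrAB efflux pump and sulA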
# [2] = probe aLefty1 binding on compound microarray – biochemical, small-molecule microarray, 635/667 nm fluorescence, primary screen (AID 1153); settings: higher = more signal;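 note: score merges spot fluorescence with signal-to-noise ratio from the scanned slide images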
# [3] = plasmodial surface anion channel blockers, osmotic lysis – cell-based, P. falciparum Indochina, OD700, 1 h, primary screen (AID 1154); settings: P. falciparum Indochina infected RBC osmotic lysis, higher = more signal, called active from +8 up or from −8 down
# [4] = plasmodial surface anion channel blockers, osmotic lysis – cell-based, P. falciparum Indochina, OD700, 2 h, primary screen (AID 1155);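 note: lysis reports solute entry through the parasite surface anion channel PSAC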; settings: P. falciparum Indochina infected erythrocytes, higher = more signal, called active from +8 up or from −8 down
# [5] = changes in parasitized red cell lysis, either direction – P. falciparum Indochina, OD700, 3 h, PSAC antagonist project, primary screen (AID 1156); settings: P. falciparum-infected erythrocytes, osmotic lysis, higher = more signal, called active from +8 up or from −8 down
# [6] = plasmodial surface anion channel blockers, osmotic lysis – cell-based, P. falciparum Indochina, OD700, 18 h, primary screen (AID 1157); settings: P. falciparum Indochina infected erythrocytes, osmotic lysis OD700, 18 h; higher = more signal, called active from +8 up or from −8 down
# [7] = S6 kinase pathway phospho-S6 level changes – cell-based, A549, cytoblot, luminescence, serum-stimulated, primary screen (AID 1158); settings: 5 h, higher = more signal;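 note: serum-stimulated A549 lung adenocarcinoma cells; signal is phosphorylated S6 detected by cytoblot immunostaining with HRP secondary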
# [8] = target: NADPH oxidase 2 (Homo sapiens) (UniProt P04839); assay: compounds shifting NOX2 Amplex Red fluorescence – cell-based, HEK293-NOX2, PMA-stimulated, NOX inhibitor project, primary screen (AID 1159); settings: 45 min, higher = more signal, called active from +8 up or from −8 down; note: test concentration not given here
# Chain of NADPH oxidase 2 (Homo sapiens) (P04839 whole entry, looked up): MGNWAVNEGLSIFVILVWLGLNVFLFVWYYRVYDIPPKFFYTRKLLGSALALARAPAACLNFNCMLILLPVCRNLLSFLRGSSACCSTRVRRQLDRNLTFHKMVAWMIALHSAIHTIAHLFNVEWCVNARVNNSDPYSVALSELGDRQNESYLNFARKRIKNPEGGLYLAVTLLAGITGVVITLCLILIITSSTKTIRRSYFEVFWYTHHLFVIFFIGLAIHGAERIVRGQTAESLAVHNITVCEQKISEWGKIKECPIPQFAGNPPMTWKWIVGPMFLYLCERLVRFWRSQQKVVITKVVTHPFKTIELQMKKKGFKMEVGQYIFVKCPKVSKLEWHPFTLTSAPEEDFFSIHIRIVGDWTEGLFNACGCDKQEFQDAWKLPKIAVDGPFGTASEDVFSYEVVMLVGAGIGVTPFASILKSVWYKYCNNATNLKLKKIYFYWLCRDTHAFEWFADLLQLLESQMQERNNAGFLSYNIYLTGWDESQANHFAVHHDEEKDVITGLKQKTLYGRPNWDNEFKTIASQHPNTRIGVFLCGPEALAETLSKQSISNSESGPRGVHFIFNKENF
# [9] = target: NADPH oxidase 4 (Homo sapiens) (UniProt Q9NPH5); assay: compounds shifting NOX4 Amplex Red fluorescence – cell-based, HEK293-NOX4, tetracycline-induced, NOX inhibitor project, primary screen (AID 1160); settings: HEK293-NOX4, Amplex Red H2O2 fluorescence, 45 min; higher = more signal, called active from +8 up or from −8 down
# Chain of NADPH oxidase 4 (Homo sapiens) (Q9NPH5 whole entry, looked up): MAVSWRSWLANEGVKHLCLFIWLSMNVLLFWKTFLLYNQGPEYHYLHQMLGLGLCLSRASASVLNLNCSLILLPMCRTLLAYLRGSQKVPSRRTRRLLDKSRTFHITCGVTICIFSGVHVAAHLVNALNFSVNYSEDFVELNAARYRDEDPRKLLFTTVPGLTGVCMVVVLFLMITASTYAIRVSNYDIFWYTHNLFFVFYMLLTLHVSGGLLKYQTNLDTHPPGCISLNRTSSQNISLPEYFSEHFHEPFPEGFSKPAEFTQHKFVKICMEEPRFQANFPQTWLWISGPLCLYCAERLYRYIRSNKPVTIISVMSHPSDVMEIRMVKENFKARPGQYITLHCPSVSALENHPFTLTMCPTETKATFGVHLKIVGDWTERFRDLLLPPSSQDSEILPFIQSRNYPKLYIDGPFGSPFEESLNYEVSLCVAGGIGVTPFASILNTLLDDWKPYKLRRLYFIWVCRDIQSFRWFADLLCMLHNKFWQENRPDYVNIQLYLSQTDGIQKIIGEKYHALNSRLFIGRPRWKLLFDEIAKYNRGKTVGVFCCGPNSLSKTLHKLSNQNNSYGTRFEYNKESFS
# [10] = target: NADPH oxidase 5 (Homo sapiens) (UniProt Q96PH1); assay: compounds shifting NOX5 Amplex Red fluorescence – cell-based, HEK293-NOX5, NOX inhibitor project, primary screen (AID 1161); settings: HEK293-NOX5, ionomycin, 45 min, higher = more signal
# Chain of NADPH oxidase 5 (Homo sapiens) (Q96PH1 whole entry, looked up): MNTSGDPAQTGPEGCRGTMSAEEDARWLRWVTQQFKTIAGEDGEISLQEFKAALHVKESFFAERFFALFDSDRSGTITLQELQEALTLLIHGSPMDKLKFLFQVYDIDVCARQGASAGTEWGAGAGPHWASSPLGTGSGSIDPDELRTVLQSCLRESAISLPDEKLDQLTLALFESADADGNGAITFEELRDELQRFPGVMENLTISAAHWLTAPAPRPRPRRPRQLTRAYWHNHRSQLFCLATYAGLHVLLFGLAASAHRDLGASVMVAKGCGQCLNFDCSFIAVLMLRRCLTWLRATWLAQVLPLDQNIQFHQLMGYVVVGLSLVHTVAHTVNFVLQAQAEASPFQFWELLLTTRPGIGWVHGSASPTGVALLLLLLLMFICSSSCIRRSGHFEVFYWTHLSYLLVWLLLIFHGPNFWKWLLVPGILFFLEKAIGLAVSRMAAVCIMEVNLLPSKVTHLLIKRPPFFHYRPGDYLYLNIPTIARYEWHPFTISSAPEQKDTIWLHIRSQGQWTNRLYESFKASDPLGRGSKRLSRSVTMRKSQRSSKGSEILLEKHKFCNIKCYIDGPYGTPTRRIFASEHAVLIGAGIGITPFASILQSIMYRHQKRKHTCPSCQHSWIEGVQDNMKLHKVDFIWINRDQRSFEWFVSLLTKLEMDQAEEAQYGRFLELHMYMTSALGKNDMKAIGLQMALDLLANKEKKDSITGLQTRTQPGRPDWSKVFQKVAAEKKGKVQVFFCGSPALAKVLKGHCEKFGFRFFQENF
# [11] = compound effects on lung adenocarcinoma cell viability – A549, calcein-AM fluorescence, 48 h, basal, profiling panel (AID 1162); settings: higher = more signal; note: test concentration not given here
# [12] = compound effects on differentiated 3T3-L1 adipocyte viability – cell-based, 3T3-L1 adipocytes, calcein-AM fluorescence, 48 h, basal, profiling panel (AID 1163); settings: 3T3-L1 adipocytes viability, higher = more signal; note: test concentration not given here
# [13] = compound effects on hepatocellular carcinoma cell viability – HepG2, calcein-AM fluorescence, 48 h, basal, profiling panel (AID 1164); settings: higher = more signal; note: test concentration not given here
# [14] = compound effects on multiple myeloma cell viability – MM1S, calcein-AM fluorescence, 48 h, basal, profiling panel (AID 1165); settings: higher = more signal;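 note: viability of MM1S multiple myeloma cells under basal unstimulated conditions; test concentration not given here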
# [15] = calcein-AM signal in unstimulated myeloma cells – cell-based, calcein-AM fluorescence, 48 h, PK04 Diversity Set, profiling panel (AID 1166); settings: RPMI8226 myeloma viability, higher = more signal;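 note: cells grown under basal conditions without added stimulus; test concentration not given here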
# [16] = JC-1 mitochondrial signal, unstimulated HepG2 cells – cell-based, JC-1 fluorescence, 24 h, 100 nL compound, profiling panel (AID 1167); settings: HepG2 mitochondrial potential, higher = more signal; note: test concentration not given here
# [17] = JC-1 mitochondrial signal, unstimulated adipocytes – cell-based, JC-1 fluorescence, 3T3-L1 adipocytes, 24 h, 100 nL compound, profiling panel (AID 1168); settings: JC-1 mitochondrial fluorescence, higher = more signal, called active from +8 up or from −8 down; note: test concentration not given here
# [18] = JC-1 mitochondrial signal, unstimulated myeloma cells – cell-based, JC-1 fluorescence, RPMI8226, 24 h, 100 nL compound, profiling panel (AID 1169); settings: JC-1 mitochondrial potential fluorescence, higher = more signal; note: test concentration not given here
# [19] = JC-1 mitochondrial signal, unstimulated MM1S myeloma – cell-based, JC-1 fluorescence, 24 h, 100 nL compound, profiling panel (AID 1170); settings: MM1S mitochondrial potential, higher = more signal; note: test concentration not given here
# [20] = resazurin metabolic signal in A549 cells – cell-based, resazurin fluorescence, 24 h, PK04 Diversity Set, profiling panel (AID 1171); settings: A549 viability, higher = more signal, called active from +8 up or from −8 down; note: test concentration not given here
Compound,z-score [1],composite z-score [2],z-score [3],z-score [4],z-score [5],z-score [6],z-score [7],z-score [8],z-score [9],z-score [10],z-score [11],z-score [12],z-score [13],z-score [14],z-score [15],z-score [16],z-score [17],z-score [18],z-score [19],z-score [20]
COC(=O)[C@@]1(Cc2ccc(OC)cc2)[C@H]2c3cc(C(=O)N4CCCC4)n(CCc4c[nH]c5cc(F)ccc45)c3C[C@H]2CN1C(=O)c1ccccc1,-0.429 (inactive),1.27,3.07 (inactive),0.676 (inactive),0.745 (inactive),1.06 (inactive),-0.174,0.438 (inactive),0.0193 (inactive),-0.293,0.866,-0.124,0.172,-1.08,-0.758,-0.37,0.492 (inactive),-0.304,-0.662,0.313 (inactive)
COCC(=C=CC[C@H](O)c1ccc(OCCO)cc1)C[C@H](O)c1cc(Cl)cc(Cl)c1O,1.37 (inactive),0.155,10.3 (active),2.44 (inactive),-2.64 (inactive),-0.162 (inactive),0.175,-2.99 (inactive),-1.12 (inactive),-3.26,-1.05,0.0622,-0.616,-2.31,-0.638,-0.0342,0.138 (inactive),0.04,-1.42,0.799 (inactive)
Cc1ccccc1C(O)C1C=CC2C(=O)N(C)C(=O)C2N1Nc1ccccc1 (stereo not given),-1.71 (inactive),0.274,1.15 (inactive),0.737 (inactive),-0.0787 (inactive),1.1 (inactive),-0.711,-1.39 (inactive),-4.19 (inactive),-2.72,0.262,-1.23,-0.284,-0.143,-0.272,-1.96,-1.19 (inactive),-0.317,-0.00815,-0.621 (inactive)
O=c1oc(-c2ccccc2)nc2cc(Br)ccc12,0.311 (inactive),-0.0099,3.27 (inactive),0.635 (inactive),-1.02 (inactive),0.845 (inactive),-0.29,0.377 (inactive),-0.138 (inactive),-0.291,-0.423,0.111,0.659,-1.99,-0.633,-0.773,0.67 (inactive),-0.0586,0.873,-0.141 (inactive)
CCOC(=O)C1=C[C@@H](CC)N(S(=O)(=O)c2ccc(C)cc2)[C@H]1c1ccccc1,-1.03 (inactive),0.271,1.83 (inactive),0.797 (inactive),-0.187 (inactive),0.415 (inactive),-0.388,0.0452 (inactive),-0.606 (inactive),-0.182,-0.934,-0.167,-0.342,-0.922,-1.37,-0.378,-1.31 (inactive),0.649,-0.894,1.46 (inactive)
